An excerpt weighted towards active compounds, which were near 10% of everything screened.
GLS inh: blocks human kidney-isoform glutaminase activity | actives 0.21% (n = 410,000) | GLS enzymatic activity, qHTS titration | O94925 | Potency, µM (top dose mostly 45.5 µM), inactives show top-dose activity change, negative = inhibition, hits mostly inhibitors | AID 624170; further: on the % scale 0 is the no-effect control and ±100 the full control effect
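Coupled fluorescence readout: glutamate oxidase/HRP/Amplex Red detect glutamate formed by hKGA from L-glutamine (1 mM solution added). Buffer 45 mM KH2PO4 pH 8.2, 0.02% Tween-20; reads at t0 and 30 min RT.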
HP1b chromo inh: blocks HP1-beta chromodomain binding to methylated histone tails; AID 540317; Potency, µM (titrated, usually from 114 µM), for the others: at the top dose activity change, negative = inhibition, actives largely listed as inhibitors; P83916; AlphaScreen HP1-beta / biotin-H3K9me3 peptide binding; actives 0.56% (n = 390,000); further: nearly all actives have a fitted effect of over 70% in size
Target sequence (P83916 whole entry, looked up): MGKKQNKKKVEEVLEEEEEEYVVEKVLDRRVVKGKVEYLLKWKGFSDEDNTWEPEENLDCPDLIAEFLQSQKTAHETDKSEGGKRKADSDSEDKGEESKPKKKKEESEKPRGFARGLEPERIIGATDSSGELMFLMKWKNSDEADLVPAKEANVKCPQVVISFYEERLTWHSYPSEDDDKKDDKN
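Compound inhibition of the preformed complex between 50 nM HP1-beta and 50 nM biotinylated H3K9me3 peptide was read by AlphaScreen. Buffer was PBS pH 7.4 with 0.01% Tween-20. Incubations ran 30 min at room temperature, with 10 ug/mL donor/acceptor beads.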
BAZ2B inh: inhibitors of human BAZ2B bromodomain. Q9UIF8. AlphaScreen BAZ2B-H3K14Ac peptide displacement. Potency, µM (top dose mostly 114 µM), without a hit: at the top dose activity change, negative = inhibition, hits mostly inhibitors. actives 4.4% (n = 360,000). AID 504333; further: on the % scale 0 is the no-effect control and ±100 the full control effect; nearly all actives have a fitted effect of over 60% in size
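In this displacement format the biotinylated H3(5-23) peptide acetylated at Lys14 serves as ligand at 50 nM, with BAZ2B at 50 nM in PBS pH 7.4 containing 0.01% Tween-20. Donor and acceptor beads are 10 ug/mL final.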
G9a inh: blocks human histone lysine methyltransferase G9a; Q96KQ7; G9a H3K9 monomethylation, AlphaScreen, 2 h; Potency, µM (titrated, usually from 102 µM), inactives show at the highest dose activity, negative = inhibition, actives largely listed as inhibitors; actives 8.8% (n = 350,000); AID 504332; further: on the % scale 0 is the no-effect control and ±100 the full control effect; nearly all actives have a fitted effect of over 75% in size
Target sequence (Q96KQ7 913-1193 limits assumed): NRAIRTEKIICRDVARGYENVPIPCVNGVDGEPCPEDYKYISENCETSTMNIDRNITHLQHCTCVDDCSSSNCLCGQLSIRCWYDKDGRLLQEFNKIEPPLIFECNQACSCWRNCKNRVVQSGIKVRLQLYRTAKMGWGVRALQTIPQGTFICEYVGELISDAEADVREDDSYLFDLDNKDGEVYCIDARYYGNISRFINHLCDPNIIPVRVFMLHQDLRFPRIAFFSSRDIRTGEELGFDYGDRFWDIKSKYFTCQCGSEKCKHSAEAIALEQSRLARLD
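G9a (20 nM) was preincubated 15 min with compound, then reacted 2 h at room temperature with 500 nM biotin-H3K9 peptide and 20 µM SAM. Monomethyl-H3K9 detected by AlphaScreen using anti-H3K9me1 antibody.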
JMJD2A Tudor: JMJD2A Tudor domain (human) inhibition. O75164. AlphaScreen JMJD2A-Tudor / H3K4me3 peptide binding. Potency, µM (doses to about 114 µM), for the others: at the top dose activity change, negative = inhibition, usual class: inhibitors. actives 4.4% (n = 390,000); further: on the % scale 0 is the no-effect control and ±100 the full control effect; nearly all actives have a fitted effect of over 50% in size
Active calls of the source: *; [ ] = remark or other dose. The call rests on the fitted dose curve; in most records, active means well fitted curve in the direction sought with a large enough effect; inconclusive means small, poorly fitted or top-dose-only effect, or another doubt; inactive means no such curve, though single readings can be large; an effect the other way counts as inactive or inconclusive. Potency means the concentration at half of the fitted maximal effect.

Screening Cc1ccc(SC[C@H](C)CN2CC[C@H](NC(=O)OCc3ccccc3)CCC2=O)cc1 returned GLS inh -0.5%, HP1b chromo inh 37.8%, BAZ2B inh -32.8% and JMJD2A Tudor -13.4%.
Screening O=C(O)c1cccc(S(=O)(=O)Nc2ccccc2Cl)c1 returned GLS inh 12.1%, HP1b chromo inh 21.5%, BAZ2B inh -1.6%, G9a inh 14.5%[59 µM] and JMJD2A Tudor -6.2%.
N#Cc1ccc(OCC(=O)NN2Cc3ccccc3C2=N)cc1 was read as GLS inh 1.5%, HP1b chromo inh 15.4%, BAZ2B inh 2.2%, G9a inh -39.8% and JMJD2A Tudor inconclusive.
For Cn1cc(/C=N/NC(=O)c2cc3cc(Br)ccc3o2)c2ccccc21 the results were GLS inh 6.3%, HP1b chromo inh 35.8%, BAZ2B inh 3.2%, G9a inh 50.1µM* and JMJD2A Tudor -9.4%.
Cc1cc(NC(=O)CN2C(=O)NC(C)(c3ccccc3)C2=O)no1 (centres undefined) was read as GLS inh 4.7%, HP1b chromo inh 28.4%, BAZ2B inh 2.2%, G9a inh 0.7%[59 µM] and JMJD2A Tudor -10.4%.
`O=C(CCn1cncn1)N1CCN(S(=O)(=O)c2ccc(Cl)cc2)CC1` gave GLS inh 1.7%, HP1b chromo inh 17.9%, BAZ2B inh 11.6%, G9a inh 5.5%[59 µM] and JMJD2A Tudor -7.4%.
`O=C(CCc1nnc2ccc(NCc3ccco3)nn12)Nc1ccccn1` gave GLS inh inconclusive, HP1b chromo inh 32.3%, BAZ2B inh 50.1µM*, G9a inh inconclusive and JMJD2A Tudor 11.3%.
CC1CCN(c2ccc(C(=O)OCC(=O)NCCN3C(=O)CSC3=O)cc2[N+](=O)[O-])CC1 was read as GLS inh 0.3%, HP1b chromo inh inconclusive, BAZ2B inh inconclusive, G9a inh inconclusive and JMJD2A Tudor inconclusive.
Screening Cc1[nH][nH]c(=O)c1C(c1c(C)[nH][nH]c1=O)c1cn(Cc2ccc(F)cc2)c2ccccc12 returned GLS inh 23.7%, HP1b chromo inh inconclusive, BAZ2B inh 44.7µM*, G9a inh 8.91µM* and JMJD2A Tudor 50.1µM*.
COc1cccc(C2NC(=O)c3sc(=S)n(-c4ccccc4)c3N2)c1 (centres undefined) was read as GLS inh 23.8%, HP1b chromo inh 27.9%, BAZ2B inh -31.1%, G9a inh 39.8µM* and JMJD2A Tudor -26.0%.
For CSC1=NC(C)(C)C=C(/C=C/c2ccc(Cl)cc2Cl)N1 the results were GLS inh -0.7%, HP1b chromo inh inconclusive, BAZ2B inh inconclusive, G9a inh 50.1µM* and JMJD2A Tudor inconclusive.
`COc1ccc(C(CCNCc2ccc(N(C)C)cc2)c2ccccc2)cc1` (centres undefined) gave GLS inh -6.4%, HP1b chromo inh 39.8µM*, BAZ2B inh 11.2µM*, G9a inh 0.5%[2.33 µM] and JMJD2A Tudor 25.1µM*.
CCOC(=O)c1[nH]c2ccccc2c1NC(=S)Nc1cccc(C)c1C was read as GLS inh 7.7%, HP1b chromo inh -13.0%, BAZ2B inh inconclusive, G9a inh 44.7µM* and JMJD2A Tudor inconclusive.
O=C(Nc1ccccn1)c1ccc2ccccc2c1O was read as GLS inh -25.8%, HP1b chromo inh 56.7%, BAZ2B inh -20.3%, G9a inh 31.6µM* and JMJD2A Tudor 11.8%[57.1 µM].
`COC(=O)c1ccc(C(=O)OC)c(NC(=O)CSc2nnc(-c3ccccc3Cl)o2)c1` gave GLS inh 8.7%, HP1b chromo inh 4.9% and JMJD2A Tudor 2.5%.
`Cc1nn(C)cc1CN(C)C(=O)c1ccc(OC2CCN(Cc3ccccn3)CC2)cc1` gave GLS inh 6.6%, HP1b chromo inh 29.4%, BAZ2B inh inconclusive, G9a inh inconclusive and JMJD2A Tudor 56.2µM*.
Screening CCN(CC)S(=O)(=O)c1cc(NC(=O)COc2ccc(C#N)cc2OC)ccc1C returned GLS inh -3.8%, HP1b chromo inh 40.0%, BAZ2B inh 8.5%, G9a inh 23.3%[59 µM] and JMJD2A Tudor -13.5%.
`CN(C)CCCN(Cc1ccccc1)C(=S)Nc1ccc(SC(F)F)cc1` gave GLS inh 5.6%, HP1b chromo inh 22.9%, G9a inh -47.8% and JMJD2A Tudor -23.3%.
Screening Cc1ccnc(NS(=O)(=O)c2ccc(NC(=O)c3cc(-c4ccccc4)nc4ccccc34)cc2)n1 returned GLS inh 6.1%, HP1b chromo inh 2.5%, BAZ2B inh -20.7%, G9a inh inconclusive and JMJD2A Tudor -19.2%.
Screening C=CCn1c(-c2sc3nc(C)cc(C)c3c2N)n[nH]c1=S returned GLS inh -28.4%, HP1b chromo inh 51.7%, BAZ2B inh -16.6%, G9a inh 7.94µM* and JMJD2A Tudor 39.8µM*.
`Cc1ccc(/C=N/Nc2ccc(C(=O)O)cc2)o1` gave GLS inh 0.1%, HP1b chromo inh 26.5%, BAZ2B inh -12.6%, G9a inh -32.0% and JMJD2A Tudor -10.2%.
For Cc1ccc(S(=O)(=O)NC(CC(C)C)C(=O)N2CC(C)OC(C)C2)cc1 (centres undefined) the results were GLS inh 6.5%, HP1b chromo inh 18.6%, BAZ2B inh -3.4% and JMJD2A Tudor -13.9%.
`CC1CC(C)CN(CCCNC(=O)c2ccc(N3CCCC3=O)cc2)C1` (centres undefined) gave GLS inh -0.5%, HP1b chromo inh 17.8%, BAZ2B inh 0.0%, G9a inh 7.94µM* and JMJD2A Tudor -12.5%.
`COc1ccc(-c2cc(-c3ccccc3)c(C#N)c(SCC(O)CS(=O)(=O)Cc3ccc(Cl)cc3)n2)cc1` (centres undefined) gave GLS inh -7.3%, HP1b chromo inh 108.1%, BAZ2B inh 46.5%, G9a inh 41.7%[59 µM] and JMJD2A Tudor -13.1%.
`COCCNCC(=O)N1c2ccccc2Sc2ccccc21` gave GLS inh -2.2%, HP1b chromo inh -19.7%, BAZ2B inh inconclusive, G9a inh inconclusive and JMJD2A Tudor inconclusive.
Screening COc1ccccc1CNc1nc(-c2ccco2)nn1C(=O)c1ccccc1[N+](=O)[O-] returned GLS inh -3.4%, HP1b chromo inh -1.3%, BAZ2B inh inconclusive, G9a inh 11.2µM* and JMJD2A Tudor inconclusive.
S=C(NCc1ccc2[nH]c3c(c2c1)CCCC3)Nc1ccccc1 was read as GLS inh 12.7%, HP1b chromo inh inconclusive, BAZ2B inh 31.6µM*, G9a inh inconclusive and JMJD2A Tudor 35.5µM*.
Screening CC1CN2C(c3ccc([N+](=O)[O-])cc3)=CSC2=N1 (centres undefined) returned GLS inh -21.6%, HP1b chromo inh inconclusive, BAZ2B inh -6.3%, G9a inh 14.4%[0.501 µM] and JMJD2A Tudor 79.4µM*.
`COc1ccc(NC(=O)c2ccc3c(c2)NC(=O)CS3)cc1S(=O)(=O)Nc1ccc(Br)cc1` gave GLS inh 1.7%, HP1b chromo inh -9.8%, BAZ2B inh -29.7% and JMJD2A Tudor -20.7%.
